Most compounds without a hit are left out; they make up all but 7% or so of the library.
S2 tox = cell viability loss in ATXN counter-screen | S2 cells (HEK-293 line with an ATXN2-luciferase reporter) viability, CellTiter-Fluor protease fluorescence, 24 h | Potency, µM (top dose mostly 56.7 µM), hits mostly cytotoxic | AID 651635 | 0.49% of 400,000 active; note: potency is the fitted concentration of half-maximal effect; nearly all actives have a fitted effect of over 40% in size
DRD3 antagonist = antagonists of human D3 dopamine receptor; AID 652054; D3R cells, DiscoveRx beta-arrestin luminescence, antagonist mode; hits give low values; max response, negative = inhibition, %; P35462; 2.5% of 360,000 active; in the data active = max response below about -50%; inconclusive = no clear call, values can overlap the other calls; note: % is set by controls: 0 for no effect and ±100 for the full control effect
Target sequence (P35462 whole entry, looked up): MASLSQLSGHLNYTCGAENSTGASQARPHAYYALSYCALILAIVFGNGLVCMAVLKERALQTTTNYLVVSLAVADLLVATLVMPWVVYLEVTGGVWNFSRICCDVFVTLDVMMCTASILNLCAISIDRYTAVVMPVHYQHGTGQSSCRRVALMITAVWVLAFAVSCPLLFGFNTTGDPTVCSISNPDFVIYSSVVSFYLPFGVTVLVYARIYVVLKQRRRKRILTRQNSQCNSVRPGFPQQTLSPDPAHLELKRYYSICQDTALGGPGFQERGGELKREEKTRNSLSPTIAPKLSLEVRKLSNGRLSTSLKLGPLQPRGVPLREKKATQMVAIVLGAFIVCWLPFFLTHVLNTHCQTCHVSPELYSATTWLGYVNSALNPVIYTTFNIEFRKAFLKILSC
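Cells plated overnight at 1500 cells/well, then exposed to library compounds with dopamine controls for 90 minutes at 37 degrees C. DiscoveRx reagent added for 30–60 minutes at room temperature; luminescence read, quantitative HTS format.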
ATXN2 expr inh = reduces ATXN2 reporter expression in HEK-293 cells. HEK-293 ATXN2-luciferase reporter, luminescence, 24 h. 0.72% of 360,000 active. Potency, µM (series often up to 57 µM), inactives show at the top dose activity change, negative = inhibition, actives largely listed as inhibitors; note: potency is the fitted concentration of half-maximal effect; % is set by controls: 0 for no effect and ±100 for the full control effect; nearly all actives have a fitted effect of over 55% in size
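ATXN2-luciferase reporter cells (luciferase flanked by upstream and downstream ATXN2 gene portions) were treated 24 h at 37 °C with compounds at up to 57 uM. SteadyGlo luminescence gave expression; GF-AFC fluorescence gave viability.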
IL-1B inflam inh = inhibitors of inflammasome signaling (IL-1 beta secretion) | THP-1 LPS/ATP IL-1B secretion, AlphaLISA, 16 h; hits give low values | activity change, % at 57.5 µM | 4.7% of 360,000 active; in the data active = activity change below about -50%; inconclusive = mostly about -30% to -49%; note: % is set by controls: 0 for no effect and ±100 for the full control effect
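THP-1 cells pretreated 1 hr with compounds (up to 57.5 uM final), then stimulated with LPS (250 ng/mL final) plus ATP (1.25 mM final); secreted IL-1B measured by AlphaLISA after 16 hr, decreased signal indicating inhibition.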
a7 integrin act = activates integrin-mediated alleviation for muscular dystrophy; alpha7betagal myoblasts, beta-gal FDG fluorescence, 48 h; Potency, µM (series often up to 38.3 µM), for the others: at the highest dose activation, usual class: activators; AID 624291; 0.064% of 350,000 active;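 note: potency is the fitted concentration of half-maximal effect; 100% = response of the positive control SU9516; nearly all actives have a fitted effect of over 60% in size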
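Alpha7betagal+/- myoblasts (passage 13) were plated 16-24 hr, then exposed to compounds (1:260 dilution of DMSO stock) for 48 hours at 37C. After MPER lysis, β-galactosidase reporter activity was read as FDG fluorescence (ex 480/em 540) after 30 minutes.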
DRD3 agonist = agonists of human D3 dopamine receptor; max activation, %; P35462; D3R DiscoveRx beta-arrestin cells, luminescence, 90 min; 0.58% of 410,000 active; AID 652048; in the data active = max activation above about 30%; note: 0% is about no effect
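Cells at 1500/well, incubated overnight, then treated with pinned compounds (dopamine as control) for 90 min at 37 degrees C. DiscoveRx reagent added for 30 - 60 minutes at room temperature; luminescence read.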
Numbers without * were called inactive; i = inactive; u = inconclusive; x = no result given; [ ] = remark or other dose. Unless noted, calls come from the whole dose curve; as a rule, active = well fitted curve in the direction sought with a large enough effect; inconclusive = small, poorly fitted or top-dose-only effect, or another doubt; inactive = no such curve, though single readings can be large; an effect the other way counts as inactive or inconclusive.

SMILES | S2 tox | DRD3 antagonist | ATXN2 expr inh | IL-1B inflam inh | a7 integrin act | DRD3 agonist
COc1ccc(-c2noc(C3CCCN(C(=O)c4cccc(F)c4)C3)n2)cc1 (stereo not given) | i | 7 | -24% | -69* | 0% | 9
CN(C(=O)/C=C/c1ccc([N+](=O)[O-])s1)c1ccccc1 | x | -27 | u | -52* | -59% | 0
CC(NC(=O)c1cc(F)ccc1F)c1nnc2n1CCN(Cc1cccs1)CC2 (stereo not given) | i | x | x | x | x | x
O=[N+]([O-])CC1(n2nc3ccccc3n2)CCCCC1 | i | u | 0% | 13 | -8% | -17
CCN(CC)S(=O)(=O)c1cccc(NC(=O)c2cncc(Br)c2)c1 | u | 2 | x | 0 | -1% | 1
CC1=NN(c2ccccc2)C(=O)/C1=C\C=C1/N(C)c2ccccc2C1(C)C | u | -26 | -17% | -86* | -31% | -19
CCOC(=O)C1=CCN(S(=O)(=O)c2ccccc2F)C1c1ccc(Cl)cc1 (stereo not given) | u | 0 | u | 10 | x | 7
CCc1nnc(NC(=O)c2ccc(Br)c(S(=O)(=O)N3CCOCC3)c2)s1 | i | -8 | -7% | -15 | 1% | -4
CC(C)(C)c1ccc(/C=C2\Oc3cc(O)ccc3C2=O)cc1 | i | 29 | 5% | -74* | -3% | 3
COc1ccc(CN2C3CCCC2CC(NC(=O)Nc2cccc(C)c2)C3)cc1 (stereo not given) | i | -78* | -17% | u | -60% | 0
COc1ccc2[nH]c(C)c(CCN(Cc3cccs3)C(=S)Nc3ccccc3)c2c1 | u | 1 | -31% | -50* | -23% | -4
CCn1nc(C)cc1-c1nnc(Sc2ncc([N+](=O)[O-])s2)n1C | 3.5µM* | -117* | x | -99* | -75% | -25
O=C(CC(Nc1cccc(Cl)c1Cl)C(=O)O)c1ccccc1 (stereo not given) | u | 9 | -19% | 37 | 12% | -8
COCCn1c(C)cc(C(=O)COC(=O)c2ccc3ncsc3c2)c1C | u | -55* | 47% | -12 | -54% | 7
Cc1cc(C)c(C#N)c(SCCS(=O)(=O)c2ccc(C(C)(C)C)cc2)n1 | i | -1 | 4% | -19 | -51% | -1
CC(C)C(NC(=O)c1c(F)cccc1F)C(=O)NCc1ccc(S(=O)(=O)N2CCOCC2)cc1 (stereo not given) | u | 29 | x | -10 | -35% | -2
COc1ccc(C)cc1S(=O)(=O)N(CC(=O)Nc1cccc([N+](=O)[O-])c1)c1ccc(C)c(C)c1 | u | -23 | 4% | -3 | 6% | -17
O=C(CCc1ccc(O)c(O)c1)N/N=C/c1ccc2c(c1)OCO2 | u | -7 | -28% | -8 | -36% | 76*
C/C=C(\C)CN1CCN(c2cccc(C)c2C)CC1 | i | -88* | -8% | -8 | 22% | -28
COc1ccc(CN(CC2CCCO2)C(=O)c2cc3sccc3n2C)c(OC)c1 (stereo not given) | i | 17 | x | -104* | 0% | 6
C=CCC[C@@H](Cc1ccc(F)cc1)C(=O)OCCNC(=O)[C@@H](CC=C)CC(=O)N(CCO)Cc1ccccc1 | u | 9 | u | -61* | -18% | 8
CC12CC(c3ccccc3O1)C(/C(N)=N/NC(=O)c1ccc(F)cc1)C(=O)N2 (stereo not given) | i | 7 | -20%[11.3 µM] | 40 | -26% | 3
COCCC(=O)N1CCCC(CNS(=O)(=O)c2ccc(OC)cc2)C1 (stereo not given) | i | -63* | -9% | -10 | 6% | -3
O=C(c1ccccc1)c1nn(-c2ccc(Cl)cc2)c(=O)cc1C(F)(F)F | u | -16 | 11µM* | -119* | -42% | -5
CCOc1cc(S(=O)(=O)N2CCN(CC)CC2)ccc1Cl | i | -8 | -23% | -15 | -10% | 0
CCc1ccc(NC(=O)c2cc(-c3ccco3)on2)cc1 | i | -11 | 25% | u | -5% | -27
CCc1cccc(NC(=O)C2CCC(CNS(=O)(=O)c3csc(C(N)=O)c3)CC2)c1 (stereo not given) | i | x | 9% | x | x | 9
O=C(O)c1ccc(N/N=C/c2cn(Cc3ccc(F)cc3)c3ccccc23)cc1 | i | u | 66% | 29 | -42% | -9
